Our source for the viability values is PubChem BioAssay.

Structures are written as SMILES. Records with an inconclusive call do not appear. The source made the active and inactive calls.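 The calls were made as follows, unless noted: active = cell viability at or below a set limit in both duplicate runs, the limit being the all-compound median minus 4 SD (cut at about 23% in these data, passing the limit was not always enough); inconclusive = no clear call, values can overlap the other calls; inactive = the rest.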

The first assay is described as follows: viability of HCT116 without oncogenic beta-catenin – human colon tumor cells, pilot screen (AID 823).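 Also: 0% = wells killed by 20 µM Hyamine and 100% = untreated DMSO cell wells.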 To be noted: HCT116 beta-catenin knockout viability, CellTiter-Glo, 60 h; at 10 µM; hits give low values. Background: Cellular ATP, detected with luciferase, serves as a proxy for viable cell number.
Regarding `CCOC(=O)N1CCC(NC(=O)c2csc3c2CCCC3)CC1`, the viability (in general, a read-out of living cells in per cent, often relative to untreated cells) was 95.2% (inactive).
Still for that read-out and setting: next, `CC1CCCCN1C(=O)c1ccccc1NC(=O)c1ccco1` (stereo not drawn): 94.7% (inactive); `CCOC(=O)N1CCN(C(=O)CSc2nnc(-c3ccc(C(C)(C)C)cc3)o2)CC1`: 85.2% (inactive); `O=C(CN1C(=O)CSc2ncccc21)N1CCOCC1`: 97.9% (inactive).
On the same count and under the same terms, to `CN(C)S(=O)(=O)c1ccc(C(=O)Nc2nc(-c3cccs3)cs2)cc1` belongs 49.8% (inactive).
Same read-out and setting: next, `CN(C)C=NC(=O)/C(C#N)=C1\CCc2ccccc2N1`: 95.2% (inactive).
`COc1cc2c(c(O)c1OC)C(=O)C(OC)CCC2` (stereo not drawn): the viability is 97% (inactive).
Same read-out and setting: to `COc1cc(NC(=O)c2cc3c(=O)n(C)c4ccccc4c3n2C)cc(OC)c1OC` belongs 106% (inactive).
Same read-out and setting: to `Cc1ccc(S(=O)(=O)/N=C/c2ccco2)cc1` belongs 105% (inactive); to `C=CCc1c(C)nc(SC)nc1Nc1ccc(C(C)=O)cc1`, 83.8% (inactive).
`O=C(O)CCCCCN1C(=O)C(=O)/C(=C(/O)c2ccccc2)C1c1ccccc1` (stereo not drawn): the viability was 100% (inactive).
On the same count and under the same terms, to `CCOC(=O)N1CCN(C(=O)c2cnn3ccccc23)CC1` belongs 103% (inactive); to `Brc1cccc(-c2nnc3sc(CNCc4ccco4)cn23)c1`, 94.2% (inactive).
On the same count and under the same terms, next, `O=C(Nc1ccccc1)OCC1CCCN2CCCCC12` (stereo not drawn): 95.7% (inactive); `O=C(NCc1ccco1)c1ccc(S(=O)(=O)c2cccc(S(=O)(=O)N3CCOCC3)c2)cc1`: 92.4% (inactive).
The same measure, in the same setting: to `CC1Cc2nc(SCC(=O)NCc3ccco3)n(-c3ccccc3)c(=O)c2S1` (stereo not drawn) belongs 103% (inactive); to `CCc1ccc2[nH]cc(C(=O)OCCOC)c(=O)c2c1`, 88% (inactive).
`CC1CCc2c(sc3ncnc(NCCN4CCOCC4)c23)C1` (stereo not drawn): the viability is 96.4% (inactive).
Same read-out and setting: next, `O=C(c1cc(-c2ccccc2O)on1)N1CCCC1`: 105% (inactive); `Cc1ccc(-c2nc(NC(=O)CSc3nnc4scc(-c5ccccc5)n34)ns2)cc1`: 74% (inactive); `COCCNC(=O)CS(=O)(=O)Cc1nc(-c2ccc(C)cc2)oc1C`: 95.1% (inactive).
Still for that read-out and setting: next, `CCOc1cccc(C2c3c(oc4cc(C)c(C)cc4c3=O)C(=O)N2CCCN(C)C)c1` (stereo not drawn): 92.9% (inactive); `COc1ccc(-c2nc(C#N)c(NC(C)C)o2)cc1`: 90.4% (inactive).
Same read-out and setting: to `O=C1CSC(c2nn(-c3ccccc3)cc2-c2cc3ccccc3oc2=O)N1Cc1ccco1` (stereo not drawn) belongs 77.4% (inactive); to `O=C(NCCC1=CCCCC1)c1ccc2c(=O)n3c(nc2c1)CCCCC3`, 89.6% (inactive); to `O=C(Cn1c(=O)oc2cc(S(=O)(=O)N3CCCC3)ccc21)N1CCN(c2ccccn2)CC1`, 90% (inactive).
Turning to `Cc1onc(-c2c(F)cccc2Cl)c1C(=O)OCC(=O)Nc1c(C)n(C)n(-c2ccccc2)c1=O`, the viability is 87.4% (inactive).
Still for that read-out and setting: next, `COCCNC(=O)CN1C(=O)CSc2cc(S(=O)(=O)N3CCCCCC3)ccc21`: 98.9% (inactive).
Take `O=C(O)c1ccccc1C(=O)c1cccs1`: the viability was 101% (inactive).
Same read-out and setting: to `CCCC(=O)Nc1ccccc1-c1nnc(SC)[nH]c1=O` belongs 113% (inactive).
Still for that read-out and setting: to `COCCNC(=O)CN1C(=O)COc2ccc(Cl)cc21` belongs 111% (inactive).
On the same count and under the same terms, to `O=C(NCCC1=CCCCC1)C1CCN(c2nnc(-n3cccc3)s2)CC1` belongs 85.2% (inactive); to `COc1ccc(C2C(C(=O)Nc3ccccn3)=C(C)Nc3ncnn32)c(OC)c1` (stereo not drawn), 101% (inactive).
As to `Cc1cc(C)c2c(n1)SCC(=O)N2CC(=O)NCCC1=CCCCC1`, the viability is 103% (inactive).
Still for that read-out and setting: next, `COCCNC(=O)C1CCN(S(=O)(=O)c2ccccc2)CC1`: 101% (inactive); `NC(=O)c1ccsc1NC(=O)C1CCCCC1`: 102% (inactive); `CCOc1ccc(-c2nc(C#N)c(N3CCN(Cc4ccccc4)CC3)o2)cc1`: 78.6% (inactive).
On the same count and under the same terms, to `CCOC(=O)C1=C(C)NC(=O)NC1c1ccc(N(CC)CC)cc1` (stereo not drawn) belongs 97.5% (inactive).
The same measure, in the same setting: to `N#CC1=C(N)OC2=C(C(=O)CCC2)C1c1ccsc1` (stereo not drawn) belongs 93.2% (inactive).

A further assay is described as follows: viability of PTEN-null HCT116 cells – cell-based, HCT116 clonal line, CellTiter-Glo, pilot screen (AID 824;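 active = viability at or below 27.92% in each of two runs, the all-compound median minus 4 SD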;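 also: 0% = 20 µM Hyamine control and 100% = vehicle cell control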). To be noted: HCT116 PTEN-deleted viability, 60 h, at 10 µM, hits give low values.
For the compound `CCOC(=O)N1CCC(NC(=O)c2csc3c2CCCC3)CC1`, the viability is 93.6% (inactive).
The same measure, in the same setting: next, `CC1CCCCN1C(=O)c1ccccc1NC(=O)c1ccco1` (stereo not drawn): 96.5% (inactive); `CCOC(=O)N1CCN(C(=O)CSc2nnc(-c3ccc(C(C)(C)C)cc3)o2)CC1`: 83.7% (inactive).
Same read-out and setting: to `O=C(CN1C(=O)CSc2ncccc21)N1CCOCC1` belongs 101% (inactive); to `CN(C)S(=O)(=O)c1ccc(C(=O)Nc2nc(-c3cccs3)cs2)cc1`, 20% (active); to `CN(C)C=NC(=O)/C(C#N)=C1\CCc2ccccc2N1`, 92.5% (inactive).
On the same count and under the same terms, to `COc1cc2c(c(O)c1OC)C(=O)C(OC)CCC2` (stereo not drawn) belongs 93.7% (inactive); to `COc1cc(NC(=O)c2cc3c(=O)n(C)c4ccccc4c3n2C)cc(OC)c1OC`, 95.7% (inactive).
As for `Cc1ccc(S(=O)(=O)/N=C/c2ccco2)cc1`, the viability was 100% (inactive).
Consider `C=CCc1c(C)nc(SC)nc1Nc1ccc(C(C)=O)cc1`, for which the viability was 87.1% (inactive).
Still for that read-out and setting: next, `O=C(O)CCCCCN1C(=O)C(=O)/C(=C(/O)c2ccccc2)C1c1ccccc1` (stereo not drawn): 103% (inactive); `CCOC(=O)N1CCN(C(=O)c2cnn3ccccc23)CC1`: 100% (inactive).
`Brc1cccc(-c2nnc3sc(CNCc4ccco4)cn23)c1`: the viability is 99.3% (inactive).
Still for that read-out and setting: to `O=C(Nc1ccccc1)OCC1CCCN2CCCCC12` (stereo not drawn) belongs 97.4% (inactive); to `O=C(NCc1ccco1)c1ccc(S(=O)(=O)c2cccc(S(=O)(=O)N3CCOCC3)c2)cc1`, 87.1% (inactive).
The same measure, in the same setting: next, `CC1Cc2nc(SCC(=O)NCc3ccco3)n(-c3ccccc3)c(=O)c2S1` (stereo not drawn): 99% (inactive); `CCc1ccc2[nH]cc(C(=O)OCCOC)c(=O)c2c1`: 87.5% (inactive).
On the same count and under the same terms, to `CC1CCc2c(sc3ncnc(NCCN4CCOCC4)c23)C1` (stereo not drawn) belongs 95% (inactive).
Consider `O=C(c1cc(-c2ccccc2O)on1)N1CCCC1`, for which the viability was 90.7% (inactive).
Same read-out and setting: next, `Cc1ccc(-c2nc(NC(=O)CSc3nnc4scc(-c5ccccc5)n34)ns2)cc1`: 66.8% (inactive); `COCCNC(=O)CS(=O)(=O)Cc1nc(-c2ccc(C)cc2)oc1C`: 95.3% (inactive).
`CCOc1cccc(C2c3c(oc4cc(C)c(C)cc4c3=O)C(=O)N2CCCN(C)C)c1` (stereo not drawn): the viability is 85.9% (inactive).
The same measure, in the same setting: next, `COc1ccc(-c2nc(C#N)c(NC(C)C)o2)cc1`: 93.8% (inactive).
Still for that read-out and setting: to `O=C1CSC(c2nn(-c3ccccc3)cc2-c2cc3ccccc3oc2=O)N1Cc1ccco1` (stereo not drawn) belongs 76.9% (inactive); to `O=C(NCCC1=CCCCC1)c1ccc2c(=O)n3c(nc2c1)CCCCC3`, 97.8% (inactive).
In the case of `O=C(Cn1c(=O)oc2cc(S(=O)(=O)N3CCCC3)ccc21)N1CCN(c2ccccn2)CC1`, the viability is 92.5% (inactive).
The same measure, in the same setting: to `Cc1onc(-c2c(F)cccc2Cl)c1C(=O)OCC(=O)Nc1c(C)n(C)n(-c2ccccc2)c1=O` belongs 90.3% (inactive); to `COCCNC(=O)CN1C(=O)CSc2cc(S(=O)(=O)N3CCCCCC3)ccc21`, 109% (inactive).
Same read-out and setting: to `O=C(O)c1ccccc1C(=O)c1cccs1` belongs 92.5% (inactive); to `CCCC(=O)Nc1ccccc1-c1nnc(SC)[nH]c1=O`, 99.3% (inactive).
The same measure, in the same setting: next, `COCCNC(=O)CN1C(=O)COc2ccc(Cl)cc21`: 97.9% (inactive); `O=C(NCCC1=CCCCC1)C1CCN(c2nnc(-n3cccc3)s2)CC1`: 82.2% (inactive).
Take `COc1ccc(C2C(C(=O)Nc3ccccn3)=C(C)Nc3ncnn32)c(OC)c1` (stereo not drawn): the viability is 92.1% (inactive).
Same read-out and setting: to `Cc1cc(C)c2c(n1)SCC(=O)N2CC(=O)NCCC1=CCCCC1` belongs 92.9% (inactive).
Same read-out and setting: next, `COCCNC(=O)C1CCN(S(=O)(=O)c2ccccc2)CC1`: 93.7% (inactive).
On the same count and under the same terms, to `NC(=O)c1ccsc1NC(=O)C1CCCCC1` belongs 101% (inactive).
For the compound `CCOc1ccc(-c2nc(C#N)c(N3CCN(Cc4ccccc4)CC3)o2)cc1`, the viability was 87.2% (inactive).
For the compound `CCOC(=O)C1=C(C)NC(=O)NC1c1ccc(N(CC)CC)cc1` (stereo not drawn), the viability is 99.3% (inactive).
The same measure, in the same setting: next, `N#CC1=C(N)OC2=C(C(=O)CCC2)C1c1ccsc1` (stereo not drawn): 103% (inactive).
